Test [1] can be described thus: AP1 Signaling Pathway (AID 357). Further: on the % scale 0 is the no-effect control and ±100 the full control effect. Summed up: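 AP-1-bla ME-180 cells with beta-lactamase reporter under AP-1 response element, stimulated with EC50 EGF; compounds titrated, 5 hours at 37 degrees Celsius. CCF4 read at 460/530 nm ratio; positive and negative modulators judged by AC50.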
For test [2], the target named is Cytochrome P450 1A2 (Homo sapiens) (UniProt P05177). Put plainly: p450-cyp1a2 (AID 410; calls by dose curve; further: potency means the concentration at half of the fitted maximal effect;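 on activity change, negative = inhibition: -100% = full effect of reference inhibitor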). Summed up: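 Luminescent readout of luciferin formed from Luciferin-ME by human CYP1A2; data normalized against complete inhibition by 57 uM furafylline. Enzyme 20nM, substrate 100uM at Km, 100mM KPO4 buffer, 60 min reaction at room temperature.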
Cytochrome P450 1A2 (Homo sapiens), sequence (P05177 whole entry, looked up): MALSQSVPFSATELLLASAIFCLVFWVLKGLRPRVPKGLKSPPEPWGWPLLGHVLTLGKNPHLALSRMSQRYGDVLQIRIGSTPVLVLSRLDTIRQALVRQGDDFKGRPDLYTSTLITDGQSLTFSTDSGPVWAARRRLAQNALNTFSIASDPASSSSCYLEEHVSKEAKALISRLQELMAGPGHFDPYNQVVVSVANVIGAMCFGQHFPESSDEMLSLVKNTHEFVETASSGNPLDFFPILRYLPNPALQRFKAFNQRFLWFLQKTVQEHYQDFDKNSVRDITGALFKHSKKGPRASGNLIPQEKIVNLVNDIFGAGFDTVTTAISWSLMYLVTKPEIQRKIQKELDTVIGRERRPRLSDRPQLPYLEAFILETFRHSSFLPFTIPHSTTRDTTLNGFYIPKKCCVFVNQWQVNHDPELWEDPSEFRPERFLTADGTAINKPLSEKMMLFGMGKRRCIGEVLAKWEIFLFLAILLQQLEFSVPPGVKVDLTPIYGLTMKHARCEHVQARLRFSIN
Test [3] is described as follows: NFAT Signaling Pathway (AID 444).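 Further: carbachol stimulus at about its EC50 of 1 µM final; on the % scale 0 is the no-effect control and ±100 the full control effect.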 Conditions: Jurkat NFAT-bla M1, carbachol, beta-lactamase ratio, 5 h. Summed up: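 Read-out: CCF4 FRET ratio (460 nm/530 nm) after 1 h RT dye loading, used for %activity and AC50 from titration series. Cells: Jurkat NFAT-β-lactamase/M1 line, treated with compound plus 1 uM carbachol for 5 h, 37 °C.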
A short description of test [4]: Stat Signaling Pathway (AID 446).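 Further: ME-180 cervical cancer cells given 40 pM IL-6 alongside compound; SIE-controlled beta-lactamase reporter measured as 460/530 nm FRET emission ratio; on the % scale 0 is the no-effect control and ±100 the full control effect.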 Summed up: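 Reporter line: ME-180 cervical carcinoma, SIE-beta-lactamase. Treatment: compound with 40 pM IL-6, 5 hrs, 37 C, in low-serum OPTI-MEM with 10 mM HEPES pH 7.3. Detection: 460/530 nm fluorescence.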
Test [5] deals with Glucocorticoid receptor (Homo sapiens) (UniProt P04150). Put plainly: GR-GFP Redistribution (AID 450;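 active means compounds whose dose series gives a full or clear partial fitted curve of increased nuclear translocation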; further: potency means the concentration at half of the fitted maximal effect). The conditions noted are these: U2OS GR-GFP nuclear translocation, laser cytometry, 2 h.
Glucocorticoid receptor (Homo sapiens), sequence (P04150 whole entry, looked up): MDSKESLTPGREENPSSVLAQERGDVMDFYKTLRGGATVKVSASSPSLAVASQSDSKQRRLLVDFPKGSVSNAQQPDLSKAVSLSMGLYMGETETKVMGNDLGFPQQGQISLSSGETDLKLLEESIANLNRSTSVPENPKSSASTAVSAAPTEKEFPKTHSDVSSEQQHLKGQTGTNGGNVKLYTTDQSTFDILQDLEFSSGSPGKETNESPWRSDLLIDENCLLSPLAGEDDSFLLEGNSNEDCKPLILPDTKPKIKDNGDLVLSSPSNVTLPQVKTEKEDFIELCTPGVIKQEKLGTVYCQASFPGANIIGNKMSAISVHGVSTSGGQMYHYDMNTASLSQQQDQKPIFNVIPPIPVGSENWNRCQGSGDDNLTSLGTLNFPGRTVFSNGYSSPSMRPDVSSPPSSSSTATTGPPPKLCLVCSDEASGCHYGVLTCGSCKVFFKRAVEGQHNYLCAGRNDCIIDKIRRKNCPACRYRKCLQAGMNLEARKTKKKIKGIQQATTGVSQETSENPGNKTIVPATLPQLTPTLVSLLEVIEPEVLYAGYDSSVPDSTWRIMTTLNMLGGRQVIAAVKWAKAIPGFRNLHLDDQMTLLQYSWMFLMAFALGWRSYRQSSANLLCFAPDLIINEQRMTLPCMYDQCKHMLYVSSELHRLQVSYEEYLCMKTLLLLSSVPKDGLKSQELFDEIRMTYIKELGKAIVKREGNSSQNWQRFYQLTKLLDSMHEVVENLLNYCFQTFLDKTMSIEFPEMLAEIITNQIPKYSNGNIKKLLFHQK
For test [6] the target is unchanged. Put plainly: GR-EFC Redistribution (AID 451; calls by dose curve; further: potency means the concentration at half of the fitted maximal effect). Conditions: CHO-K1 GR-EFC translocation, beta-gal luminescence, 2 h. Summed up:
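Translocation of GR-ED fusion to nuclear EA restores b-gal, read by luminescence after 1 h room-temperature detection. Engineered CHO-K1 biosensor cells, 1,000/well, exposed 2 h at 37 C to titrations up to 46 uM final.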

Test [7] can be described thus: Cell Viability - BJ (AID 421; calls by dose curve;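 further: potency means the concentration at half of the fitted maximal effect; cells exposed to compound for 40 hours at 37 °C before readout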). The conditions noted are these: BJ fibroblast viability, qHTS. Summed up: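 Cytotoxicity as drop in intracellular ATP (CellTiter-Glo, 20 min RT) after 40 hr compound exposure of BJ fibroblasts at 37 °C. Titrations scaled between DMSO and 100 uM tamoxifen, Hill-fitted for AC50.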
In general terms: Quantitative high-throughput screening tests each substance at several concentrations.

The nature of test [8]: Cell Viability - Jurkat (AID 426;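 active means dose-dependent loss of cell ATP signal giving a full or clear fitted curve, ranked by lower potency value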;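 further: potency means the concentration at half of the fitted maximal effect; cells exposed to compound for 40 hours at 37 °C before ATP read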). Conditions: qHTS. Summed up: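 qHTS, 1536-well; Jurkat E6-1, 5000 cells/well, complete medium; cpd 40 hr, 37 °C; CellTiter-Glo 20 min RT; luminescence. AC50 by Hill fit.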
A short description of test [9]: Cell Viability - Hek293 (AID 427;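 active means compounds whose dose-response curve shows a full or clear partial loss of cell viability, called from curve shape rather than a numeric limit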;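 further: potency means the concentration at half of the fitted maximal effect; cells exposed to compound for 40 hours at 37 °C before reading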). Conditions: qHTS. Summed up: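 Luminescent ATP content (CellTiter-Glo, 20 min at room temperature) was measured after a 40 hr, 37 °C compound exposure of HEK293 cells. AC50 values came from Hill-equation fits of qHTS concentration-response data normalized to DMSO and 100 uM tamoxifen.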
Test [10] is described as follows: Cell Viability - MRC5 (AID 434; calls by dose curve;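 further: potency means the concentration at half of the fitted maximal effect; cells exposed to compound for 40 hours at 37 °C; potency reflects cytotoxicity seen as loss of intracellular ATP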). Conditions: MRC5 lung fibroblast viability, qHTS. Summed up: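 qHTS cytotoxicity in human lung fibroblast MRC5 cells; 40 hr treatment, 37 °C; cellular ATP by luciferase luminescence; DMSO = 0%, 100 uM tamoxifen = 100% inhibition; Hill-fit AC50.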

The text below walks through data of PubChem BioAssay (NCATS).

“And” between values parts separate entries of the source, which are not always exact repeats. Equal values may be shown once. Values without a mark were called inactive. Inconclusive results are not listed. The source made the active and inactive calls. Unless noted, the call rests on the fitted dose curve; in most records, active means well fitted curve in either direction with a large enough effect (not every such curve was filed as active); inconclusive means small, poorly fitted or top-dose-only effect, or another doubt; inactive means flat fitted curve, though single readings scatter. A value given as a limit tells only on which side of the number the result lay.

As for `CC1(C)C(=O)N(CCN2CCC(C(=O)c3ccc(F)cc3)CC2)c2ccccc21`, the result in test [1] and in test [4] was inactive. Besides, the Potency entry in test [2] is “inactive”. For the same molecule, the activity change, negative = inhibition in test [3] (at 38 µM (top of the series)) was -22.8%. Also, the Potency in test [5] and in test [6] was > 46 µM each time.

As to `CCCc1cc(=O)[nH]c(=S)[nH]1`, the call in [1] and in test [4] was inactive. For the same molecule, the Potency result in test [2] is “inactive”. The Potency in [7], in test [8], in [9] and in [10] was > 92 µM each time. In test [3] (at 17.2 µM (top of the series)), the activity change, negative = inhibition was -2.4% and 6.45%.

For the molecule `Nc1nc(OCc2ccccc2)c2[nH]cnc2n1`, the outcome in test [1] and in test [4] was inactive. Moreover, the Potency in [2] is 1 µM (active); in test [5], > 46 µM; in test [6], > 46 µM. Also, in [3] (at 38 µM (top of the series)), the activity change, negative = inhibition was -5.61%.

Consider `CCC1=C(C)CN(C(=O)NCCc2ccc(S(=O)(=O)NC(=O)NC3CCC(C)CC3)cc2)C1=O` (stereo unspecified), for which the molecule was called inactive in [1] and in [4]. The Potency entry in [2] is “inactive”. In addition, the activity change, negative = inhibition in test [3] (at 17.2 µM (top of the series)) is 4.19%. Besides, the Potency in [5] and in test [6] was > 20.6 µM in each case.

`Cc1ccc(C)c(OCCCC(C)(C)C(=O)O)c1`: the result in test [1] and in test [4] was inactive. The Potency in test [2] was 12.6 µM (active); in test [7], > 92 µM; in [8] it was > 92 µM; in test [9], > 92 µM; in test [10] it was > 92 µM. Besides, in [3] (at 17.2 µM (top of the series)), the activity change, negative = inhibition is 0.602% and 17.8%.

Regarding `Cc1c(OCC(F)(F)F)ccnc1CS(=O)c1nc2ccccc2[nH]1` (stereo unspecified), the molecule was classed as inactive in test [1] and in test [4]. Besides, the Potency in test [2] was 31.6 µM (active) and 15.8 µM (active); in test [5], > 46 µM and > 20.6 µM; in [6] it was > 46 µM and > 20.6 µM. In addition, the activity change, negative = inhibition in [3] (at 17.2 µM (top of the series)) was -20.4% and -11.1%; in test [3] (at 38 µM (top of the series)), 0.241%.

On to `NS(=O)(=O)c1cc(C(=O)O)c(NCc2ccco2)cc1Cl`, for which the molecule was classed as inactive in test [1] and in test [4]. In addition, the Potency in test [7], in test [8], in test [9] and in test [10] was > 92 µM each time. Moreover, the activity change, negative = inhibition in test [3] (at 17.2 µM (top of the series)) was -8.48%.

Turning to `O=C(O)c1cccnc1Nc1cccc(C(F)(F)F)c1`, the molecule was classed as inactive in test [1] and in test [4]. For the same molecule, the Potency in test [2] was 10 µM (active) and 5.01 µM (active); in test [5] it was > 46 µM and > 20.6 µM; in test [6] it was > 46 µM and > 20.6 µM. Further, the activity change, negative = inhibition in test [3] (at 17.2 µM (top of the series)) is -16.9% and -24.7%; in test [3] (at 38 µM (top of the series)) it was 5.69%.

Consider `O=C(CCc1ccc(O)cc1)c1c(O)cc(O)cc1O`, for which, in test [1], the outcome was inactive. The Potency in [2] was 6.31 µM (active) and 2 µM (active); in [5], > 46 µM; in test [6] it was > 46 µM. For the same molecule, in [3] (at 38 µM (top of the series)), the activity change, negative = inhibition is 9.49%.

As for `O=C(O)c1cc(=O)c2c(OCC(O)COc3cccc4oc(C(=O)O)cc(=O)c34)cccc2o1`, the molecule was called inactive in test [1] and in test [4]. Further, the Potency entry in test [2] is “inactive”. Further, the activity change, negative = inhibition in test [3] (at 17.2 µM (top of the series)) was -1.1% and -27.1%.

In the case of `Cc1cc(C2CCCCC2)n(O)c(=O)c1`, the result in test [1] and in test [4] was inactive. The Potency in test [2] was 15.8 µM (active); in test [5], > 20.6 µM; in [6] it was > 20.6 µM.

In the case of `Cc1cc2cc3c(C)cc(=O)oc3c(C)c2o1`, the outcome in test [1] was inactive. Also, the Potency in test [2] was 1 µM (active).

Regarding `O=c1c(O)c(-c2ccc(O)cc2O)oc2cc(O)cc(O)c12`, the outcome in [1] was inactive. For the same molecule, the Potency in test [2] is 12.6 µM (active); in test [5], > 46 µM and > 20.6 µM; in [6], > 46 µM. Moreover, the activity change, negative = inhibition in [3] (at 17.2 µM (top of the series)) was 10%; in test [3] (at 38 µM (top of the series)), 2.93%.

Turning to `Cc1cc(=O)oc2cc(O)ccc12`, the result in [1] and in [4] was inactive. For the same molecule, the Potency in test [2] was 3.98 µM (active).

For `CCCCC(CC)COC(=O)C(C#N)=C(c1ccccc1)c1ccccc1` (stereo unspecified), the Potency in test [7], in test [8], in [9] and in [10] was > 92 µM in each case.

In the case of `CC1Cc2ccccc2N1NC(=O)c1ccc(Cl)c(S(N)(=O)=O)c1` (stereo unspecified), the result in [1] and in test [4] was inactive. The activity change, negative = inhibition in test [3] (at 17.2 µM (top of the series)) is 6.17%.

Consider `CC(C)c1ccc2c(c1)c(SC(C)(C)C)c(CC(C)(C)C(=O)O)n2Cc1ccc(Cl)cc1`, for which the Potency in test [2] was 25.1 µM (active) and 31.6 µM (active); in test [5] it was > 46 µM; in [6], > 46 µM.

As for `Oc1ccc(OCc2ccccc2)cc1`, the Potency in test [2] was 1.58 µM (active); in test [5], > 20.6 µM; in [6], > 20.6 µM. Besides, the activity change, negative = inhibition in [3] (at 17.2 µM (top of the series)) was -7.24%. Besides, the molecule was classed as inactive in test [4].

Regarding `COc1cc2nc(N3CCN(C(=O)C4CCCO4)CC3)nc(N)c2cc1OC` (stereo unspecified), the call in [1] and in [4] was inactive. Besides, the Potency in test [5] was > 20.6 µM.

For `COc1ccc2cc([C@H](C)C(=O)O)ccc2c1`, the molecule was classed as inactive in [1] and in [4]. Further, the activity change, negative = inhibition in [3] (at 17.2 µM (top of the series)) is -15.8% and 6.69% and 9.43%; in test [3] (at 38 µM (top of the series)), 0.0959%.

In the case of `Nc1nc(Cl)nc2c1ncn2[C@H]1C[C@H](O)[C@@H](CO)O1`, the call in test [1] and in test [4] was inactive. Moreover, the activity change, negative = inhibition in test [3] (at 17.2 µM (top of the series)) was 16.6% and 27.4%. The Potency in test [5] was > 20.6 µM.

With `CS(=O)(=O)OCCCCOS(C)(=O)=O`, the Potency in test [7], in test [8], in [9] and in [10] was > 92 µM in each case.

Consider `Cc1cc(O)c2c(c1)C(=O)c1cc(O)cc(O)c1C2=O`, for which the Potency is 3.16 µM (active) and 398 nM (active) in test [2]; > 92 µM in [7]; > 92 µM in [10]; > 46 µM in [5]; > 46 µM in test [6]. For the same molecule, the activity change, negative = inhibition in test [3] (at 38 µM (top of the series)) was 7.8%.
